From paper PMC7862700, “An all-to-all approach to the identification of sequence-specific readers for epigenetic DNA modifications on cytosine” come the findings set out here.

Holding throughout (experiment): DAPPL (digital affinity profiling via proximity ligation, sequencing); 10 mM Tris-HCl pH 7.5, 50 mM NaCl, 1 mM DTT, 4% glycerol, room temperature, 30 min; GST-TFs on glutathione beads, 16-mer random dsDNA library, 0.1% formaldehyde crosslink after washing; high values mean tight binding
Common to all, as to conditions: protein: recombinant; tags: N-terminal GST; dsDNA, one strand shown

One test concerns the target T1, ERF (Homo sapiens, UniProt P50548 1-548).
T1 sequence: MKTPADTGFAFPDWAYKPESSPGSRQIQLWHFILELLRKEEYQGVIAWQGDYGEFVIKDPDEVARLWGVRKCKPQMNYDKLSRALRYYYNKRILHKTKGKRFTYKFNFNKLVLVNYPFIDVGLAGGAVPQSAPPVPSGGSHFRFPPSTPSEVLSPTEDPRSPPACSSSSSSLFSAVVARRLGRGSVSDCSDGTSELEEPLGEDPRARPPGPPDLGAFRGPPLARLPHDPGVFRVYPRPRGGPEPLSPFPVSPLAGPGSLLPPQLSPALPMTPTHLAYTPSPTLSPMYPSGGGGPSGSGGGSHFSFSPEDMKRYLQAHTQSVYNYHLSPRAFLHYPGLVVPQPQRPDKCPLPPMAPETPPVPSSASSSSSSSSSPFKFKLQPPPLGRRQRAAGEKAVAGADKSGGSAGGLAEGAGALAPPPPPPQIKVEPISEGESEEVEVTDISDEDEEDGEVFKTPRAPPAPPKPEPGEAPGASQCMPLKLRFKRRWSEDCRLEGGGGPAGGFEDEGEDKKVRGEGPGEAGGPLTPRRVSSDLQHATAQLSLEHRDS
The method, boiled down: (§1)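 In yeast, human transcription factors were expressed with a GST fusion, then pulled down on glutathione beads and given DNA barcodes. Pooled with a tag-only sample, they were exposed to 200 nmole of a 16-mer random double-stranded DNA library (Tris/NaCl/DTT/glycerol buffer, room temperature, 30 min), washed, crosslinked with 0.1% formaldehyde, proximity-ligated using BsaI/T4 ligase for 1 h at 37 °C, PCR-amplified and read on an Illumina NextSeq500. Each hexamer's frequency of reads for a factor, divided by the matching frequency for the tag-only sample, gives the binding signal.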

For another test, the target named is T2, ETV3L (Homo sapiens, UniProt Q6ZN32 1-361).
T2 sequence: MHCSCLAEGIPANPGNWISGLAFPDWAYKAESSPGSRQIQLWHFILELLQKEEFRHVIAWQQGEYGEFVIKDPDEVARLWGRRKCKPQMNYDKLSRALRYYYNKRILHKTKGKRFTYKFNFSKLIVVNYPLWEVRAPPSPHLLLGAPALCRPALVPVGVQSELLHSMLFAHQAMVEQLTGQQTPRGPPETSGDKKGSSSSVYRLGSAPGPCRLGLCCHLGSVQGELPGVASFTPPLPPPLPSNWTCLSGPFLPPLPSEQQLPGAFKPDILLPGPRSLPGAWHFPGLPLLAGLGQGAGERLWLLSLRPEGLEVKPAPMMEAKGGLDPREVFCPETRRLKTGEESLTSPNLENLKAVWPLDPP
The method, boiled down: as §1

A further test addresses T3, ETS2 (Homo sapiens, UniProt P15036 1-469).
T3 sequence: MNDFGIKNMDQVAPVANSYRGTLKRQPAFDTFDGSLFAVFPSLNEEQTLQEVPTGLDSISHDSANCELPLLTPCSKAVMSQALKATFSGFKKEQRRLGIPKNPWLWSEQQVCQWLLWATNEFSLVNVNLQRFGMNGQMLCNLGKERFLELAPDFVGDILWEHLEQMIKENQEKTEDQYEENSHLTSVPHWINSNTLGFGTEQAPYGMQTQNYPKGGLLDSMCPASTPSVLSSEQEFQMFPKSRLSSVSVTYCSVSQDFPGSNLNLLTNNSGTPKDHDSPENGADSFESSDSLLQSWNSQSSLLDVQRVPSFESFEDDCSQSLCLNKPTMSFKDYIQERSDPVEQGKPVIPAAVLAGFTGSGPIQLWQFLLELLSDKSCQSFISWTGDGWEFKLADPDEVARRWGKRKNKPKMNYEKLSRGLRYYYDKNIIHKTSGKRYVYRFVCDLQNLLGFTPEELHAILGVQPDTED
The method, boiled down:
as §1

The next test has as its target T4, SPDEF (Homo sapiens, UniProt O95238 1-335).
T4 sequence: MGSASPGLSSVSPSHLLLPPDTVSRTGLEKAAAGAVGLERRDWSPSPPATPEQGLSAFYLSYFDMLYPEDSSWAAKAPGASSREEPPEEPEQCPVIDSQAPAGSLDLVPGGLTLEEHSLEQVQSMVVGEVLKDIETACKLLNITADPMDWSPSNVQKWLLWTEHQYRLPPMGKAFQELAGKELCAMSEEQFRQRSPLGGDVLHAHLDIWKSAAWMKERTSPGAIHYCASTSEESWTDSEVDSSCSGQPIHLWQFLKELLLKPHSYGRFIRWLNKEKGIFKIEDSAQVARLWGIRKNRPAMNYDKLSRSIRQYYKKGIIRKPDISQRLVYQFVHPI
Summed up:
as §1

The next test deals with T5, ETV7 (Homo sapiens, UniProt Q9Y603 1-341).
T5 sequence: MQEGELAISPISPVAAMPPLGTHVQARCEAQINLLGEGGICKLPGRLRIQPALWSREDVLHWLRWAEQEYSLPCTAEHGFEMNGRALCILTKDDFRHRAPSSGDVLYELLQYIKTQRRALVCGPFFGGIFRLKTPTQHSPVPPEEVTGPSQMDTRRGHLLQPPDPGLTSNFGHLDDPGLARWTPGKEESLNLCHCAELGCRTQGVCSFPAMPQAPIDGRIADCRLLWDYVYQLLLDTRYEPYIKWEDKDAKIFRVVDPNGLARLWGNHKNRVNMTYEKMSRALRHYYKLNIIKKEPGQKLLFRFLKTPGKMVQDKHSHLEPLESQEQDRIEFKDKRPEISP
The method, boiled down: as §1

In a further test the target is T6, ELF5 (Homo sapiens, UniProt Q9UKW6-2 1-255).
T6 sequence: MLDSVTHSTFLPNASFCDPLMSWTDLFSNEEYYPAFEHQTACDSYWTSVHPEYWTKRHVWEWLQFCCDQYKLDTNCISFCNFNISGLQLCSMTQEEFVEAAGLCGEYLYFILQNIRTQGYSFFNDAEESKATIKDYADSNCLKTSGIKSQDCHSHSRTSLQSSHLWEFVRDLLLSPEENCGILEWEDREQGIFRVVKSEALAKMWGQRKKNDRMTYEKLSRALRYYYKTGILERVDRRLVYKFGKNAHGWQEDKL
Summed up: as §1

The target in the next test is T7, ETV3 (Homo sapiens, UniProt P41162-2 1-143).
T7 sequence: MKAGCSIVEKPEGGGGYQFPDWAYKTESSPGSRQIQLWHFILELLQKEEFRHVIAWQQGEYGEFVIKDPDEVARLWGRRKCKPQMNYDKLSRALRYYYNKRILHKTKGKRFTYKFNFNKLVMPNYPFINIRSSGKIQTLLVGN
The method, boiled down: as §1

In a further test the target is ETV6 (Homo sapiens, UniProt P41212 1-452). Summed up: as §1
ETV6, sequence (P41212 whole entry): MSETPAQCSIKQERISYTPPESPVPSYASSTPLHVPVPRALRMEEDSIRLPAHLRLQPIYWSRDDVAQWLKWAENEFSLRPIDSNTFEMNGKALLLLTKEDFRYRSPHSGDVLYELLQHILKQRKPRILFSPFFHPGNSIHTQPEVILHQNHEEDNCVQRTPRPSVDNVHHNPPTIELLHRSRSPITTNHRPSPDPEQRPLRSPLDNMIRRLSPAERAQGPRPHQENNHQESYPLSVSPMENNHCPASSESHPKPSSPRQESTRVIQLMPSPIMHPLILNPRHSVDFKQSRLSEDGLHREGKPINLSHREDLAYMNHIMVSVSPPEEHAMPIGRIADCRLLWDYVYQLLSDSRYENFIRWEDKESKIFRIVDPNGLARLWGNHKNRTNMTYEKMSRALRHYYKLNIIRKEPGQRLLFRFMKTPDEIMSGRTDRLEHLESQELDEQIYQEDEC

On to TCCCAA, for which the binding signal with ERF is 1.34 fold enrichment (6-mer frequency, TF over GST control); in the test with ETV3L, 1.23 fold enrichment (6-mer frequency, TF over GST control); in the test with ETS2 it was 1.12 fold enrichment (6-mer frequency, TF over GST control); in the test with SPDEF, 1.18 fold enrichment (6-mer frequency, TF over GST control); in the test with ETV7, 1.11 fold enrichment (6-mer frequency, TF over GST control); with ELF5, 1.21 fold enrichment (6-mer frequency, TF over GST control). The binding signal with ETV3 is 1.16 fold enrichment (6-mer frequency, TF over GST control); in the test with ETV6, 1.23 fold enrichment (6-mer frequency, TF over GST control).
On to ATAATT, for which the binding signal with ERF is 1.33 fold enrichment (6-mer frequency, TF over GST control); in the test with ETV3L, 1.4 fold enrichment (6-mer frequency, TF over GST control); in the test with ETS2, 1.31 fold enrichment (6-mer frequency, TF over GST control); with SPDEF it was 1.23 fold enrichment (6-mer frequency, TF over GST control); with ETV7 it was 1.31 fold enrichment (6-mer frequency, TF over GST control); in the test with ELF5 it was 1.31 fold enrichment (6-mer frequency, TF over GST control). The binding signal with ETV3 was 1.32 fold enrichment (6-mer frequency, TF over GST control); in the test with ETV6, 1.45 fold enrichment (6-mer frequency, TF over GST control).
Turning to TGTGCC, the binding signal in the test with ERF is 1.01 fold enrichment (6-mer frequency, TF over GST control); in the test with ETV3L, 1.19 fold enrichment (6-mer frequency, TF over GST control); in the test with ETS2 it was 1.07 fold enrichment (6-mer frequency, TF over GST control); with SPDEF, 1.17 fold enrichment (6-mer frequency, TF over GST control); with ETV7 it was 1.04 fold enrichment (6-mer frequency, TF over GST control); with ELF5, 1.05 fold enrichment (6-mer frequency, TF over GST control). Besides, the binding signal was 1.13 fold enrichment (6-mer frequency, TF over GST control) with ETV3 and 1.21 fold enrichment (6-mer frequency, TF over GST control) in the test with ETV6.
As to ATCCCG, the binding signal was 1.4 fold enrichment (6-mer frequency, TF over GST control) with ERF; 1.33 fold enrichment (6-mer frequency, TF over GST control) with ETV3L; 1.44 fold enrichment (6-mer frequency, TF over GST control) with ETS2; 1.71 fold enrichment (6-mer frequency, TF over GST control) with SPDEF; 1.27 fold enrichment (6-mer frequency, TF over GST control) with ETV7; 1.7 fold enrichment (6-mer frequency, TF over GST control) with ELF5. Further, the binding signal was 1.41 fold enrichment (6-mer frequency, TF over GST control) with ETV3 and 1.52 fold enrichment (6-mer frequency, TF over GST control) in the test with ETV6.
Consider GTCCTT, for which the binding signal was 1.14 fold enrichment (6-mer frequency, TF over GST control) in the test with ERF; 1.29 fold enrichment (6-mer frequency, TF over GST control) with ETV3L; 1.28 fold enrichment (6-mer frequency, TF over GST control) with ETS2; 1.29 fold enrichment (6-mer frequency, TF over GST control) in the test with SPDEF; 1.11 fold enrichment (6-mer frequency, TF over GST control) with ETV7; 1.43 fold enrichment (6-mer frequency, TF over GST control) with ELF5. In addition, the binding signal was 1.18 fold enrichment (6-mer frequency, TF over GST control) in the test with ETV3 and 1.26 fold enrichment (6-mer frequency, TF over GST control) in the test with ETV6.
As for CTTACG, the binding signal with ERF was 1.09 fold enrichment (6-mer frequency, TF over GST control); with ETV3L, 1.05 fold enrichment (6-mer frequency, TF over GST control); with ETS2, 1.13 fold enrichment (6-mer frequency, TF over GST control); with SPDEF, 1.1 fold enrichment (6-mer frequency, TF over GST control); with ETV7 it was 1.1 fold enrichment (6-mer frequency, TF over GST control); with ELF5, 1.15 fold enrichment (6-mer frequency, TF over GST control). Besides, the binding signal in the test with ETV3 was 1.15 fold enrichment (6-mer frequency, TF over GST control); with ETV6, 1 fold enrichment (6-mer frequency, TF over GST control).
On to AGTACT, for which the binding signal with ERF is 1.11 fold enrichment (6-mer frequency, TF over GST control); with ETV3L, 1.12 fold enrichment (6-mer frequency, TF over GST control); with ETS2 it was 1.23 fold enrichment (6-mer frequency, TF over GST control); with SPDEF it was 1.33 fold enrichment (6-mer frequency, TF over GST control); with ETV7, 1.3 fold enrichment (6-mer frequency, TF over GST control); in the test with ELF5, 1.53 fold enrichment (6-mer frequency, TF over GST control). Also, the binding signal is 1.28 fold enrichment (6-mer frequency, TF over GST control) in the test with ETV3 and 1.62 fold enrichment (6-mer frequency, TF over GST control) with ETV6.
In the case of TATTCG, the binding signal with ERF was 1.17 fold enrichment (6-mer frequency, TF over GST control); with ETV3L it was 1.16 fold enrichment (6-mer frequency, TF over GST control); in the test with ETS2, 1.13 fold enrichment (6-mer frequency, TF over GST control); in the test with SPDEF, 1.1 fold enrichment (6-mer frequency, TF over GST control); with ETV7, 1.19 fold enrichment (6-mer frequency, TF over GST control); with ELF5, 1.09 fold enrichment (6-mer frequency, TF over GST control). Besides, the binding signal was 1.19 fold enrichment (6-mer frequency, TF over GST control) with ETV3 and 1.02 fold enrichment (6-mer frequency, TF over GST control) with ETV6.
